The results in this text go back to PubChem BioAssay (NCATS).

Each structure is given as a SMILES string. Results filed as inconclusive are left out. Calls of active or inactive are those of the source. The call rests on the fitted dose curve; in most records, active means well fitted inhibition curve with a large enough effect; inconclusive means small, poorly fitted or top-dose-only effect; inactive means no such curve, though single readings can be large or run the other way.
Potency means the concentration at half of the fitted maximal effect.

In this assay the test system is Zika virus NS2B-NS3 protease (unlinked complex). The assay can be described thus: Primary screen GU Rhodamine qHTS for Zika virus inhibitors: Unlinked NS2B-NS3 protease assay (AID 1347159). Further: nearly all actives have a fitted effect of over 60% in size. The conditions noted are these: Recombinant ZIKV NS2B-NS3 protease, Rhodamine110 substrate fluorescence; series mostly up to 107 µM. The gist of the method: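 Compounds, tested up to 114 microM, were incubated for 15 minutes with 25 nM unlinked NS2B-NS3 protease at pH 8.0. Cleavage of 1.5 microM Rhodamine110 substrate was then followed by fluorescence for 15 minutes.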
Turning to `C=C1C(=O)O[C@@H]2C[C@H](C)[C@@H]3CC(=O)C(C)=C3C[C@H]12`, the Potency result is “inactive”. To `Cc1cccc(-c2[nH]ncc2-c2ccc(F)c(-c3cnn(CCO)c3)c2)n1` belongs “inactive”; to `CC(C)(C)c1ccc(C(=O)Nc2cc(Cl)c(Br)cc2C(=O)O)cc1`, 2.51 µM (active).

Regarding `O=C(Nc1ccn(Cc2ccc(O)cc2C(F)(F)F)n1)c1c(F)cccc1F`, the Potency result is “inactive”. For `COc1ccccc1C(=O)Nc1cc2c(cc1N1CCCC1)n(C)c(=O)n2C` the value was “inactive”; for `Cc1c(OCc2cccc(-c3ccc(C(=O)O)cc3)c2)cc2c(c1C)C(=O)C(C1CCCC1)C2` (centres undefined), 1.78 µM (active); for `CCC[C@@]1(CCc2ccccc2)CC(O)=C([C@H](CC)c2cccc(NS(=O)(=O)c3ccc(C(F)(F)F)cn3)c2)C(=O)O1`, 8.91 µM (active). Turning to `C/C=C(/C=C(C)/C=C/C=C/C=C(\C)C(=O)C12OC1C(O)(CCO)NC2=O)C(=O)OC` (centres undefined), the Potency entry is “inactive”. For `C=C1C(=O)O[C@H]2C3=C(C)CCC[C@]3(C)C(=O)C[C@@H]12` the value was “inactive”; for `CCC/C=C/c1cc2c(C=O)c(O)c(CC=C(C)C)cc2o1`, 7.94 µM (active); for `CC(=O)[C@H]1CC[C@H]2[C@@H]3CC=C4C[C@@H](OS(=O)(=O)O)CC[C@]4(C)[C@H]3CC[C@]12C`, 17.8 µM (active). For `COc1cccc(N2CCN(C3=Nc4c(F)cccc4[C@H](CC(=O)O)N3c3cc(C(F)(F)F)ccc3OC)CC2)c1` the value was 25.1 µM (active); for `Cc1cc(OCCCS(C)(=O)=O)cc(C)c1-c1cccc(COc2ccc(C3=CC(=O)NS3=O)cc2)c1` (centres undefined), 3.55 µM (active); for `CC(=O)OC/C(=C/C(=O)O)CC[C@@H]1C(C=O)=CC[C@@H]2C(C)(C)CCC[C@@]12C`, 10 µM (active). Regarding `CCC(C)C(=O)Oc1cc(C)ccc1C1(COC(=O)C(C)C)CO1` (centres undefined), the Potency entry is “inactive”. With `CC1(C)CCC(C)(C)c2cc(C#Cc3ccc(C(=O)O)cc3)ccc21`, the Potency was 1.58 µM (active). For `O=C(O)CSc1cc(NS(=O)(=O)c2ccc(Br)cc2)c2ccccc2c1O` the value was 3.16 µM (active); for `CC(=O)OC1CCC2(C)C(CCC3(C)C2CC=C2C4C(C)C(C)CCC4(C)CCC23C)C1(C)C(=O)O` (centres undefined), 3.98 µM (active); for `COc1ccc2nc3n[nH]c(C)c3c(NCCOCCO)c2c1`, “inactive”. To `Cn1cc(C2=C(c3coc4ccccc34)C(=O)NC2=O)c2cc(Br)ccc21` belongs 25.1 µM (active); to `CC(C)[C@@H](c1ccc(C(F)(F)F)cc1CN(Cc1cc(C(F)(F)F)cc(C(F)(F)F)c1)c1nnn(C)n1)N1CCC(C(=O)O)CC1`, 3.16 µM (active); to `C=C(C(=O)O)[C@@H]1CC=C(CCC(C)=O)[C@@H](C)CC1`, 56.2 µM (active). To `Cc1ccc(S(=O)(=O)N2CCC[C@H]2c2ccc(F)cc2)cc1` belongs “inactive”.

Regarding `CC(C)C[C@@H]1NC(=O)[C@@H](Cc2ccccc2)NC(=O)C(CCCCCC(=O)C2CO2)NC(=O)[C@@H]2CCCCN2C1=O` (some centres undefined), the Potency result is “inactive”. In the case of `C=CC(C)(C)c1[nH]c2ccccc2c1C[C@@H]1NC(=O)[C@H](C)NC1=O`, the Potency result is “inactive”. For `O=c1cc(N2CCOCC2)nc2c3ccccc3ccn12`, the Potency entry was “inactive”. Regarding `CCn1c(=O)c(-c2ccc(-c3cncs3)cc2Cl)cc2cnc(Nc3ccc(N4CCN(C)CC4)cc3)nc21`, the Potency result was “inactive”. To `CC(=O)O[C@H]1[C@H](O)C[C@@]2(C)C(CC[C@]3(C)C2CC=C2C4CC(C)(C)CC[C@]4(C(=O)O)CC[C@]23C)C1(C)C` (some centres undefined) belongs 7.94 µM (active). For `O=c1[nH]cnc2c([C@@H]3N[C@H](CO)[C@@H](O)[C@H]3O)c[nH]c12` the value was “inactive”; for `O=S(=O)(Cc1ccccc1)Nc1ccc(-c2ccc3c(cnn3-c3ccc(F)cc3)c2)c(C(F)(F)F)c1`, 20 µM (active).

For `Cc1ccc(-c2cn3c4c(sc3n2)CCCC4)cc1`, the Potency entry is “inactive”.

In the case of `C=C1CCC2C(C)(C)CCCC2(C)C1CC/C(C)=C\CO` (centres undefined), the Potency is 17.8 µM (active).

Take `CC[C@@H](Nc1c(Nc2cccc(C(=O)N(C)C)c2O)c(=O)c1=O)c1cc(C(C)C)co1`: the Potency is 22.4 µM (active). To `C[C@@]12C(=O)N(c3ccc(C(=O)Nc4cccc5cccnc45)cc3)C(=O)[C@@H]1[C@@H]1C=C[C@H]2C1` belongs “inactive”. To `COc1cc2c(c(OC)c1CC=C(C)C)C[C@H](c1ccc(O)c(CC=C(C)C)c1O)CO2` belongs 17.8 µM (active); to `Cc1ccc(-c2ncc[nH]2)cc1NC(=O)c1ccc(OCc2ccccn2)cc1`, “inactive”; to `CC(OC1OCCN(Cc2n[nH]c(=O)[nH]2)C1c1ccc(F)cc1)c1cc(C(F)(F)F)cc(C(F)(F)F)c1` (centres undefined), 44.7 µM (active). As to `Cc1nc2c(C(F)(F)F)cccc2nc1-c1ccc(-c2cccc(S(C)(=O)=O)c2)cc1`, the Potency entry is “inactive”.

Turning to `Cc1c(F)ccc(C(=O)Nc2cc([N+](=O)[O-])ccc2N2CCN(C)CC2)c1Cl`, the Potency entry was “inactive”.
